# Experimental data from paper PMC5913336, “True equilibrium measurement of transcription factor-DNA binding affinities using automated polarization microscopy”.
# Experiments:
# [1] = target: T1, Croc (Drosophila melanogaster, UniProt P32027 54-175); test: FP; 20 mM Tris-acetate pH 7.0, 50 "nM" NaCl as printed (probably mM), 0.01% Tween 20, 0.1 mM DTT; conventional titration; conditions: tags: N-GST (pGEX-6P-1, kept); dsDNA, one strand shown
# T1 sequence: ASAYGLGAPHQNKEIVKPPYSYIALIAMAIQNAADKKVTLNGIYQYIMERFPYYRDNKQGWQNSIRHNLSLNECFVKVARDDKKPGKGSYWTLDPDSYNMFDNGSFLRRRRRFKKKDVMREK
# [2] = target: T2, Ems (Drosophila melanogaster, UniProt P18488 373-462); test: FP; 33 mM phosphate pH 7.0, 90 mM NaCl, 0.01% Tween 20, 0.1 mM DTT, 0.5% agarose; room temperature; conditions: tags: N-GST (pGEX-6P-1, kept); dsDNA, one strand shown
# T2 sequence: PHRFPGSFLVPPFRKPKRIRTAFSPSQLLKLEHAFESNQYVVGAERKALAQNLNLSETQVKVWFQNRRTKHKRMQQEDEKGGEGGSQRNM
# [3] = target: T3, Hkb (Drosophila melanogaster, UniProt Q9VN10 181-296); test: as above; conditions: tags: N-GST (pGEX-6P-1, kept); dsDNA, one strand shown
# T3 sequence: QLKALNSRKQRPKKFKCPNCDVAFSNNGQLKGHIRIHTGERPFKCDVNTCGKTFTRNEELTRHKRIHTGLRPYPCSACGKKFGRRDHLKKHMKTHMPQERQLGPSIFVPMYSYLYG
# [4] = target: T4, EcR (Drosophila melanogaster, UniProt P34021 251-348); test: as above; conditions: tags: N-GST (pGEX-6P-1, kept); dsDNA, one strand shown
# T4 sequence: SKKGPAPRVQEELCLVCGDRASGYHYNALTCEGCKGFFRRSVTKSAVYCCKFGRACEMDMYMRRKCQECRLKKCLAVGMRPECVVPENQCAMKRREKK
# [5] = target: Gsc (Drosophila melanogaster, UniProt P54366 267-356); test: as above; conditions: tags: N-GST (pGEX-6P-1, kept); dsDNA, one strand shown
# Chain of Gsc (P54366 267-356): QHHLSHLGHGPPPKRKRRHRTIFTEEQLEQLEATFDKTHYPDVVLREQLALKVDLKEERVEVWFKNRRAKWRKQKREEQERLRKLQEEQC
# [6] = target: D (Drosophila melanogaster, UniProt Q24533 127-229); test: as above; conditions: tags: N-GST (pGEX-6P-1, kept); dsDNA, one strand shown
# Chain of D (Q24533 127-229): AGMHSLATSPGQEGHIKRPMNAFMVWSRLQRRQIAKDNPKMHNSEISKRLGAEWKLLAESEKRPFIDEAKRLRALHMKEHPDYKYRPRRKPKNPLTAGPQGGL
# [7] = target: T5, Slp1-FL (Drosophila melanogaster, UniProt P32030); test: as above; conditions: tags: N-GST (pGEX-6P-1, kept); dsDNA, one strand shown
# T5 sequence: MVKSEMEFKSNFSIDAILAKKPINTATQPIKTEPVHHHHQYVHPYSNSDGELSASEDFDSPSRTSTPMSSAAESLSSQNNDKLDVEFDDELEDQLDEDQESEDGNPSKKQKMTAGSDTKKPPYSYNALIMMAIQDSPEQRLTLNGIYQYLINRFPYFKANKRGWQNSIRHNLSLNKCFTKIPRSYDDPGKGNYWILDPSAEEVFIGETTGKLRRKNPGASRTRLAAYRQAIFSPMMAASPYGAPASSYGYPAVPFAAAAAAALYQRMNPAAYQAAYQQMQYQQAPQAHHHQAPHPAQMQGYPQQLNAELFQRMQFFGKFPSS
# [8] = target: Ttk-PF (Drosophila melanogaster, UniProt P17789 499-564); test: as above; conditions: dsDNA, one strand shown
# [9] = target: Cic (Drosophila melanogaster, UniProt Q9U1H0 483-565); test: as above; conditions: tags: N-GST (pGEX-6P-1, kept); dsDNA, one strand shown
sequence,measurement,setting,value
TTAGCTAAATATA,binding signal,[1],38.6 Kd / Kd of best base at the position
CACGTAATTAACTCA,binding signal,[2],9.76 Kd / Kd of best base at the position
CACGTAATTAGATCA,binding signal,[2],2.14 Kd / Kd of best base at the position
CAAGTAATTAGCTCA,binding signal,[2],1.41 Kd / Kd of best base at the position
CACGTTATTAGCTCA,binding signal,[2],26.4 Kd / Kd of best base at the position
AAGGCGCGTGAT,binding signal,[3],108 Kd / Kd of best base at the position
AAGGGGCGTAAT,binding signal,[3],130 Kd / Kd of best base at the position
AAATGACCCCTAC,binding signal,[4],1.94 Kd / Kd of best base at the position
AAGTAATCCGAT,binding signal,[5],4.46 Kd / Kd of best base at the position
GACCATTGGTCTTG,binding signal,[6],54.3 Kd / Kd of best base at the position
AACCATTGTTCTTG,binding signal,[6],1.37 Kd / Kd of best base at the position
GACCATTGTCCTTG,binding signal,[6],8.08 Kd / Kd of best base at the position
GACCATTGCTCTTG,binding signal,[6],46 Kd / Kd of best base at the position
GACCATAGTTCTTG,binding signal,[6],40.3 Kd / Kd of best base at the position
GACCATTGTTCTTT,binding signal,[6],1.16 Kd / Kd of best base at the position
GACCATCGTTCTTG,binding signal,[6],34.5 Kd / Kd of best base at the position
GACCATTGTTCTTG,Kd,[6],~2.3 nM
GACCACTGTTCTTG,binding signal,[6],40.3 Kd / Kd of best base at the position
GACCATTGTTCCTG,binding signal,[6],3.75 Kd / Kd of best base at the position
TACCATTGTTCTTG,binding signal,[6],1.36 Kd / Kd of best base at the position
GACCATTATTCTTG,binding signal,[6],14.1 Kd / Kd of best base at the position
GACCTTTGTTCTTG,binding signal,[6],2.8 Kd / Kd of best base at the position
GACCATTGTTCTGG,binding signal,[6],1.95 Kd / Kd of best base at the position
ACGTGTTTACACTCA,binding signal,[7],3.73 Kd / Kd of best base at the position
GACCATTGTTCGTG,binding signal,[6],3.61 Kd / Kd of best base at the position
GACCATTGTGCTTG,binding signal,[6],11.9 Kd / Kd of best base at the position
GACCATTGTTCTCG,binding signal,[6],1.79 Kd / Kd of best base at the position
GACCATTGTTCATG,binding signal,[6],2.96 Kd / Kd of best base at the position
GATCATTGTTCTTG,binding signal,[6],2.05 Kd / Kd of best base at the position
GACCATTCTTCTTG,binding signal,[6],17.3 Kd / Kd of best base at the position
ACGTGTTTACACTAA,binding signal,[7],10.7 Kd / Kd of best base at the position
GCCCATTGTTCTTG,binding signal,[6],1.11 Kd / Kd of best base at the position
GACCAGTGTTCTTG,binding signal,[6],33 Kd / Kd of best base at the position
GGCCATTGTTCTTG,binding signal,[6],1.18 Kd / Kd of best base at the position
GAACATTGTTCTTG,binding signal,[6],10.5 Kd / Kd of best base at the position
GACCATTGTTCTAG,binding signal,[6],1.95 Kd / Kd of best base at the position
ACGTGTTCACACTTA,binding signal,[7],37.4 Kd / Kd of best base at the position
CACCATTGTTCTTG,binding signal,[6],1.12 Kd / Kd of best base at the position
GACCATTGATCTTG,binding signal,[6],31.7 Kd / Kd of best base at the position
GACCATGGTTCTTG,binding signal,[6],39.1 Kd / Kd of best base at the position
GTCCATTGTTCTTG,binding signal,[6],1.08 Kd / Kd of best base at the position
GACTATTGTTCTTG,binding signal,[6],2.24 Kd / Kd of best base at the position
GACGATTGTTCTTG,binding signal,[6],12.4 Kd / Kd of best base at the position
GACCATTGTTCTTA,binding signal,[6],1.16 Kd / Kd of best base at the position
GACCATTTTTCTTG,binding signal,[6],40.5 Kd / Kd of best base at the position
GAGCATTGTTCTTG,binding signal,[6],2.52 Kd / Kd of best base at the position
GACCATTGTTGTTG,binding signal,[6],3.32 Kd / Kd of best base at the position
GACCAATGTTCTTG,binding signal,[6],44.4 Kd / Kd of best base at the position
GACCATTGTTATTG,binding signal,[6],3.41 Kd / Kd of best base at the position
ACGCCAGGATAAC,binding signal,[8],2.88 Kd / Kd of best base at the position
CGTTGAATGGCGT,binding signal,[9],2 Kd / Kd of best base at the position
